# Most compounds without a hit are left out; they make up all but 6.1% or so of the library.
# HEK293 cAMP ctrl – qHTS Assay for Agonists of the Thyroid Stimulating Hormone Receptor: Activators of Intracellular cAMP Concentrations in Parental HEK 293 | parental HEK293 CNG cAMP sensor, membrane potential fluorescence | Potency, µM (titrated, usually from 57.1 µM), for the others: at the highest dose activation, actives largely listed as activators | actives 2.5% (n = 73,000) | AID 938, 2007; further: % of control where 0% means no effect; nearly all actives have a fitted effect of over 55% in size
#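 Parental HEK 293 cells stably expressing a cAMP-gated CNG channel were loaded with membrane potential dye containing 100 uM RO 20-1724 for 60 min. Compound added for 30 min; depolarization read as fluorescence intensity at 590 nm.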
# Bst PK mod – Pyruvate Kinase; AID 361, 2006; purified pyruvate kinase, luminescence ATP production; ribose 5-phosphate activator present at AC10; actives 1.2% (n = 51,000); Potency, µM; in the data active means potency below about 11 µM; inconclusive means mostly about 12 µM to 25 µM;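 the screen sought inhibitors and activators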;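 further: scaled between full activation by ribose 5 phosphate and full inhibition by luteolin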
# GBA activity – Glucocerebrosidase. Lysosomal acid glucosylceramidase (Homo sapiens), P04062. purified enzyme, resorufin glucoside fluorescence (screen aimed at inhibitors), 20 min. Potency, µM. actives 1.1% (n = 48,000). AID 360, 2006; in the data active means potency below about 15 µM; inconclusive means mostly about 16 µM to 33 µM;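 further: the screen sought inhibitors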
#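 Compounds titrated against 0.2 nM normal enzyme, 30 uM resorufin beta-D-glucopyranoside substrate, citrate/phosphate buffer with taurocholate and tween-20, pH 5.9. Reaction ran 20 min at room temperature; fluorescence (Ex 548/Em 600) gave AC50.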
# TSHR agonist – qHTS Assay for Agonists of the Thyroid Stimulating Hormone Receptor | Thyrotropin receptor (Homo sapiens), P16473 | actives 0.48% (n = 73,000) | HEK293-CNG-TSHR cells (CNG channel as cAMP sensor), membrane potential dye, cAMP | Potency, µM (series often up to 57.1 µM), inactives show at the top dose activation, most hits filed as activators; active means well fitted activation curve with a large enough effect in the main read-out, with a control signal flat, not every such curve was filed as active; inconclusive means small, poorly fitted or top-dose-only effect, or a change in a side signal; inactive means no such curve, though single readings can be large or run the other way; % of control where 0% means no effect;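 further: the control signal comes from parental cells without the receptor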
# Target sequence (P16473 whole entry, looked up): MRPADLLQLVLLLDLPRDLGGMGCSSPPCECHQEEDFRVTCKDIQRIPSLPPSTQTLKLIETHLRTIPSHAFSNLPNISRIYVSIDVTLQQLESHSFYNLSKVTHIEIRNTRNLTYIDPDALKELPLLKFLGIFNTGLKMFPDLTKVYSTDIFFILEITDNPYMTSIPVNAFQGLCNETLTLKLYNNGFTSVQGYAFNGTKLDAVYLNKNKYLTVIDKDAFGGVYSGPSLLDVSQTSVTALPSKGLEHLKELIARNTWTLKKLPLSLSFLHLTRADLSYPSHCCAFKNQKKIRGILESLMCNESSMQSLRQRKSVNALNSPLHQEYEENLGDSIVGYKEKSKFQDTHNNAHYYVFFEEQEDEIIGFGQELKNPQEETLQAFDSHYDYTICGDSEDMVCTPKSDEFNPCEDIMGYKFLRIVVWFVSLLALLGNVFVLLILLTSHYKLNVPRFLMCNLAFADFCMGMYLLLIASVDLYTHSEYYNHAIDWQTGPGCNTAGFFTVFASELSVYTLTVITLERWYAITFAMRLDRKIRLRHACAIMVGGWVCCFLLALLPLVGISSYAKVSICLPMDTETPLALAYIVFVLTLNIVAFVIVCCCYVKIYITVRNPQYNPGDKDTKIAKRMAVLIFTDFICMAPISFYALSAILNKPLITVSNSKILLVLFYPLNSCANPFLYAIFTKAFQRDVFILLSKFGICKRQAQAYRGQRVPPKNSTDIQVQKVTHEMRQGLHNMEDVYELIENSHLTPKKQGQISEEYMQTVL
#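 HEK 293 cells stably expressing TSHR and a cAMP-gated CNG channel; parental CNG-only cells as counterscreen. Cells preloaded 60 min with membrane potential dye plus 100 uM RO 20-1724, then compound 30 min; fluorescence read at 590 nm.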
# ERK AVP block – qHTS Assay for Inhibitors of the ERK Signaling Pathway using a Homogeneous Screening Assay; actives 0.99% (n = 72,000); HEK293-V1b, vasopressin-stimulated pERK AlphaScreen; Potency, µM (doses to about 57.5 µM), without a hit: at the highest dose activity, negative = inhibition, actives largely listed as inhibitors; AID 995, 2007; further: on the % scale 0 is the no-effect control and ±100 the full control effect; nearly all actives have a fitted effect of over 55% in size
#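 Phosphorylated ERK1/2 detected via AlphaScreen bead proximity in lysates of V1b-expressing HEK293 cells given 25 nM vasopressin for 5 min after 30 min compound exposure (37 °C). AC50 from Hill equation; basal DMSO 0%, vasopressin 100%.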
# Luciferase inh – qHTS Assay for Inhibitors of Firefly Luciferase; purified firefly luciferase, luminescence, 8 min; Potency, µM (titrated, usually from 57.1 µM), without a hit: top-dose activity change, negative = inhibition, hits mostly inhibitors; actives 2.2% (n = 72,000); further: on the % scale 0 is the no-effect control and ±100 the full control effect; nearly all actives have a fitted effect of over 40% in size
#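 Luminescence read-out after 8 min at room temperature; enzyme reaction used luciferin plus 10 uM ATP (linear range) in imidazole buffer pH 7.2 with KCl, MgCl2, Tween 20 and BSA. Each sample was run as a titration.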
# * marks the source's active call; other numbers are inactive results; i = inactive; ? = inconclusive; . = not tested or not shown; [ ] = remark or other dose. Unless noted, the call rests on the fitted dose curve; in most records, active means well fitted curve in the direction sought with a large enough effect; inconclusive means small, poorly fitted or top-dose-only effect, or another doubt; inactive means no such curve, though single readings can be large; an effect the other way counts as inactive or inconclusive. Potency means the concentration at half of the fitted maximal effect.
SMILES,HEK293 cAMP ctrl,Bst PK mod,GBA activity,TSHR agonist,ERK AVP block,Luciferase inh
CC(=Nc1cccc(O)c1)c1sc2ccccc2c1O,.,8.2*,.,.,.,7.9µM*
O=C(Nc1cccc2ncccc12)c1cc2ccccc2o1,8%,>57,>77,9%,-13%,-15%
COCCCn1c2nc3ccccc3nc2c2c(=O)n(Cc3ccc(Cl)cc3)cnc21,17%,>57,7.3*,11%,2%,2%
C=CCC1C=CC(Oc2ccc(F)cc2C)C(CO)O1 (stereo not given),1%[11.4 µM],.,.,1%[11.4 µM],8%[11.5 µM],.
CC(=O)[C@H]1CC[C@@H]2[C@H]3CC=C4C[C@@H](O)CC[C@]4(C)[C@H]3CC[C@]12C,7%[25.6 µM],.,.,0%[25.6 µM],-24%[25.7 µM],10%[25.5 µM]
CCCC[C@@H]1C[C@H]1C(NC(=O)c1cccs1)c1ccc(-c2ccccc2)cc1 (stereo not given in full),17%,.,.,.,7%,.
CCCCC[C@@H](O)[C@@H]1C(=O)O[C@@H](C)[C@@H](O)\C=C/C=C\C=C/C=C\C=C(\C)[C@H](O)C[C@H](O)C[C@H](O)C[C@H](O)C[C@H](O)C[C@H](O)C[C@@H]1O,-3%[11.4 µM],.,.,.,.,2%[11.4 µM]
COc1ccc(S(=O)(=O)N(CCCN2CCOCC2)Cc2ccc(OC)c(OC)c2)cc1,8%,>57,?,-23%,6%,0%
Nc1c(C(=O)NCc2ccco2)nnn1Cc1ccccc1,?,>57,>77,?,6%,0%
CC(C)NS(=O)(=O)c1ccc(OCC(=O)Nc2ccc3c(c2)OCO3)c(Cl)c1,-8%,>57,>77,-15%,-8%,-3%
CN(C)c1ccc(Nc2nc(-c3cccnc3)cs2)cc1,-15%[11.4 µM],.,.,10%[11.4 µM],?,0.63µM*
O=C(OCc1nc2ccccc2s1)c1cccs1,17%,.,>77,20%,10%,10µM*
Nc1ccc2oc(-c3cccc(Br)c3)nc2c1,0%,.,.,-15%,8%,7.9µM*
O=C(N=c1nc2ccccn2s1)c1ccccc1,-6%,1.1*,>77,-2%[11.4 µM],-3%,0.79µM*
CCOC(=O)c1ccc(NC(=O)CCc2nc(-c3cccc(C)c3)no2)cc1,30%,>57,>77,-7%[11.4 µM],25µM*,2%
NS(=O)(=O)c1ccc(N=Nc2ncccc2O)cc1,-5%[11.4 µM],.,.,-4%[11.4 µM],-12%[11.5 µM],-4%[11.4 µM]
Oc1[nH]c2ccccc2c1/C=N/c1nccs1,-1%,?,>77,-5%,-19%,25µM*
O=C(c1ccco1)N1CCN(S(=O)(=O)c2ccc(S(=O)(=O)NC3CCCCC3)cc2)CC1,1.6µM*,>57,>77,?,-9%,0%
O=C(Nc1ccccc1)N1CC2(CCN(C(=O)c3ccco3)CC2)C1,?,.,.,?,12%,1%[11.4 µM]
O=c1sc2ccccc2n1COc1ccccc1,25µM*,.,.,?,115%,0%
COc1ccccc1CNc1ccnc(-c2ccccc2CN(C)C)n1,?,.,.,?,-4%,0%[2.29 µM]
Cc1ccc(C(=O)CSc2nc(C)cc(SCc3nnc(-c4ccccc4)o3)n2)cc1,7.9µM*,>57,>77,?,-5%,0%
Cc1ccc(NC(=O)c2cc(-c3cccc(O)c3)on2)cc1C,5%,.,.,1%,32µM*,-19%
CN(C)c1ccc(C(=O)Nc2nc3c(s2)CCCC3)cc1,1%,.,.,-5%,.,5µM*
CCn1nc(NC(=O)c2ccccn2)c2cc3cc(C)ccc3nc21,24%,.,>77,.,46%,7.9µM*
SMILES,HEK293 cAMP ctrl,Bst PK mod,GBA activity,TSHR agonist,ERK AVP block,Luciferase inh
Cc1cccc(OCc2nc(C#N)c(N3CC(C)CC(C)C3)o2)c1 (stereo not given),6.3µM*,.,.,?,-14%,0%
Cc1nc(Nc2nc(-c3ccccc3)cc(=O)[nH]2)nc2ccccc12,27%,5.1*,.,4%,?,10µM*
COC(=O)C1=C(C)NC(C)=C(C(=O)OC)C1c1cc2ccc(C)cc2[nH]c1=O,22%,>57,>77,16µM*,23%,2%
O=C(CCCn1c(=O)[nH]c2ccccc2c1=O)N1CCN(c2ccccn2)CC1,0%,.,.,-4%,-10%,3%
CCCS(=O)(=O)N1CCN(C(=O)c2cccnc2)CC1,-2%,.,.,1%,.,.
CN(C)S(=O)(=O)c1cccc(C(=O)Nc2cc(Cl)ccc2O)c1,13%,i,.,-18%,-29%,13µM*
Cc1nn2c3c(cnc2c1-c1ccccc1)C(=O)CCC3,14%,>57,>77,-24%,-22%,1%
